Screening results from PubChem BioAssay.
HTR5A inv ag: HTR5A inverse agonists in luminescence cell assay, primary screen, counter-screen for OPRM1-OPRD1 heterodimer inverse agonist project, full-deck HTS. HTR5A cell line, inverse agonism. inhibition, % at 9.3 µM. 5-hydroxytryptamine receptor 5A (Homo sapiens), P47898. 340,000 compounds, 0.083% hits. AID 504634, 2011; in the data active means inhibition mostly above about 23%, no sharp cut-off; inactive means mostly below about 18%;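 further: 0% = cells with DMSO and 100% = no-cell wells with DMSO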
Target sequence (P47898 whole entry, looked up): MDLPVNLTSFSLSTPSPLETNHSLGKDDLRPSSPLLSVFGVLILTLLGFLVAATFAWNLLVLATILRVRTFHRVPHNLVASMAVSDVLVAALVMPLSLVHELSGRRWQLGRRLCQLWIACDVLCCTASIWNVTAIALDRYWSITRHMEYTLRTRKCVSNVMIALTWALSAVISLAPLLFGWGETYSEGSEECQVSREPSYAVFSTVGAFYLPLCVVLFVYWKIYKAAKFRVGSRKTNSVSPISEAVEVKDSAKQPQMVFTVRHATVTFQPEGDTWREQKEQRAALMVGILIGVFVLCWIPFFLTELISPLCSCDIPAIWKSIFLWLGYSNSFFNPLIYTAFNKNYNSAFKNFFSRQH
OPRM1-OPRD1 ag: agonists of OPRM1-OPRD1 heterodimerization, primary screen, cell-based, luminescence. 340,000 compounds, 0.3% hits. activation, % at 9.3 µM. Mu-type opioid receptor (Homo sapiens) + Delta-type opioid receptor (Homo sapiens), …. cells; in the data active means activation above about 18%;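 further: 0% = vehicle-treated cells and 100% = reference agonist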
MOR-DOR inv ag: inverse agonists of MOR-DOR heterodimerization, primary screen, cell-based, luminescence. cell-based MOR-DOR heterodimer luminescence, inverse agonism. Mu-type opioid receptor (Homo sapiens) + Delta-type opioid receptor (Homo sapiens), …. 340,000 compounds, 0.21% hits. inhibition, % at 9.3 µM; in the data active means inhibition above about 22%, passing the limit was not always enough;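 further: 0% = cells with DMSO and 100% = wells without cells with DMSO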
HTR5A ag: HTR5A agonists in luminescence cell assay, primary screen, counter-screen for OPRM1-OPRD1 heterodimer agonist project, full-deck HTS. AID 504692, 2011. activation, % at 9.3 µM. 5-hydroxytryptamine receptor 5A (Homo sapiens), P47898. cell-based. 340,000 compounds, 0.61% hits; in the data active means activation mostly above about 9.5%, no sharp cut-off; inactive means mostly below about 7.6%;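 further: 0% = cells with vehicle only and 100% = reference agonist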
Starred values were filed as active, the others as inactive. Most compounds without a hit are left out; they make up all but 1.1% or so of the library.

SMILES	HTR5A inv ag	OPRM1-OPRD1 ag	MOR-DOR inv ag	HTR5A ag
O=C(Nc1cccc(C(F)(F)F)c1)c1sc(Cl)nc1C(F)(F)F	-35	4	-18	9.4*
CCC1=[N+](CC(=O)c2ccc(Br)cc2)CCn2c(C)ccc21	-3	0	-1	12*
CCCCOc1cccc(C2C(C(=O)c3ccc(C)o3)=C(O)C(=O)N2Cc2ccco2)c1 (stereo unspecified)	-47	-1	6	13*
Cc1ccc2c(c1)c1c3n2CCCNC3CCC1 (stereo unspecified)	10	3	-15	10*
CC(OC(=O)c1cc(Br)ccc1O)C(=O)NCc1ccc2c(c1)OCO2 (stereo unspecified)	-10	4	-29	3
O=C(O)CSc1ccc2ccccc2n1	-5	1	-8	2
CSc1ncccc1C(=O)OCC(=O)NCc1ccccc1	12	-3	12	13*
O=S(=O)(Nc1ccc(Cl)c(Cl)c1)N1CCOCC1	-14	-3	21	-6
O=C1/C(=C/c2cccc(O)c2)SC(=S)N1CC1CCCO1 (stereo unspecified)	7	8	-44	-2
Cc1ccc(S(C)=O)cc1-n1c(=O)n(Cc2ccccc2)c(=O)c2[nH]cnc21 (stereo unspecified)	55*	-12	69*	-14
Cc1cccc(N=C2CSC(=O)N2)c1	-4	-3	16	2
O=C(c1ccccc1Cl)N1N=C(c2cccs2)CC1c1cccc(O)c1 (stereo unspecified)	-1	-2	12	11*
COc1cc2c(cc1OC)C1(CCCC1)CNC2c1cccc([N+](=O)[O-])c1 (stereo unspecified)	38*	-7	35*	-13
COc1ccc(S(=O)(=O)Nc2ccccc2N2CCOCC2)cc1OC	15	-1	5	-6
O=C(c1cccc(S(=O)(=O)N2CCCC2)c1)N1CCCC(C(F)(F)F)C1 (stereo unspecified)	3	-1	6	-1
CCN1C(=O)[C@@H]2Cc3c([nH]c4ccccc34)C(c3cc(OC)c(OC)c(OC)c3)N2C1=S (stereo partly specified)	-1	0	2	0
COc1ccc(/C=C/C(=O)OCC(=O)NCCNC(=O)COC(=O)/C=C/c2ccc(OC)cc2)cc1	-44	1	-8	12*
CCCOc1ccc(C(=O)NC(=S)NNC(=O)c2c(-c3ccccc3)noc2C)cc1	44*	-9	46*	-12
O=C(COC(=O)Cc1ccccc1F)NC(=O)NC1CCCC1	-15	-3	13	12*
COc1ccc(N2CC(O)(c3ccc(C)cc3)[N+]3=C2CCCC3)cc1 (stereo unspecified)	-37	-3	12	13*
Cn1c(=NC(=O)CCl)sc2ccccc21	-78	47*	-274	57*
COc1cccc(CN(C(=O)c2ccco2)C2CCS(=O)(=O)C2)c1 (stereo unspecified)	-36	-2	8	13*
O=C(O)c1cccc([N+](=O)[O-])c1C(=O)Nc1ccc2ccccc2c1	14	1	-3	-7
Cc1ccc(-n2c(=O)[nH]c3c(C(N)=O)nc(-c4ccc(C)o4)nc32)cc1	-41	3	-18	11*
C=CCOc1ccc(/C=N/NC(=O)c2c(C)nc3ccc(Cl)cn23)cc1	-40	15	-70	11*
SMILES	HTR5A inv ag	OPRM1-OPRD1 ag	MOR-DOR inv ag	HTR5A ag
CNCCCCOc1ccccc1-c1ccccc1	11	0	0	9.9*
Cc1cc(C)nc(NS(=O)(=O)c2ccc(NC(=O)CCC(=O)O)cc2)n1	6	-2	8	-1
CSCC(C)N1CCC(CCC(=O)NC2CC2)CC1 (stereo unspecified)	9	-4	20	12*
O=C(Nc1ccccc1N1CCOCC1)c1cccc(F)c1	-1	-2	9	0
CSc1nc(C)cc(Oc2ccc(=O)n(C)n2)n1	2	-4	20	-4
Cc1cc(C(=O)COC(=O)c2ccc(O)cc2)c(C)n1CC1COc2ccccc2O1 (stereo unspecified)	-43	2	-12	12*
Cc1ccc(/C=N/NC(=O)c2nnn(-c3nonc3N)c2CSc2ccc(Cl)cc2)o1	0	1	-3	3
N#Cc1ccc(NC(=O)C2=COCCO2)cc1	-15	-1	4	6
COc1ccc(C(=O)Oc2cc(C)c(CN3CCOCC3)cc2C)cc1OC	-19	1	-5	5
